Records with an inconclusive call do not appear. The source made the active and inactive calls.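 The calls were made as follows, unless noted: active = viability at or below 27.92% in each of two runs, the all-compound median minus 4 SD; inconclusive = no clear call, values can overlap the other calls; inactive = the rest.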
test: viability of HCT116 without oncogenic beta-catenin – human colon tumor cells, pilot screen (AID 823;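 active = cell viability at or below a set limit in both duplicate runs, the limit being the all-compound median minus 4 SD, cut at about 23% in these data, passing the limit was not always enough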;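 also: 0% = wells killed by 20 µM Hyamine and 100% = untreated DMSO cell wells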); details: HCT116 beta-catenin knockout viability, CellTiter-Glo, 60 h; at 10 µM; stronger effect = lower value

Structure (SMILES)	viability
CCCCN(CC)CCNC(=O)Cn1cnc2sc(C)c(S(=O)(=O)N3CCOCC3)c2c1=O	99.5% (inactive)
CC1(C)C(C#N)=C(N)OC2=C1C(=O)CCC2	96.3% (inactive)
CCc1nnc(NC(=O)c2ccc(S(=O)(=O)N3CCOCC3)cc2)s1	105% (inactive)
Cc1ccnc(N2C(=O)c3ccccc3C2Nc2ccccc2Cl)c1 (stereo unspecified)	84.9% (inactive)
CCCCOC(=O)Nc1ccc(S(=O)(=O)Nc2cc(C)nc(C)n2)cc1	95.8% (inactive)
O=C1Nc2cc(Cl)cnc2N2CCCC12 (stereo unspecified)	97.7% (inactive)
CCn1c(-c2ccccc2O)n[nH]c1=S	93.7% (inactive)

test: viability of PTEN-null HCT116 cells – cell-based, HCT116 clonal line, CellTiter-Glo, pilot screen (AID 824); details: HCT116 PTEN-deleted viability, 60 h, at 10 µM, stronger effect = lower value;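 also: 0% = 20 µM Hyamine control and 100% = vehicle cell control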

Structure (SMILES)	viability
COc1ccc2cc(CCNC(=O)c3c(-c4ccccc4Cl)noc3C)c(=O)[nH]c2c1	92.7% (inactive)
CCOc1ccc(S(=O)(=O)N2CCN(S(=O)(=O)c3ccc(OCC)cc3)C(C)C2)cc1 (stereo unspecified)	93.7% (inactive)
Cc1occc1-c1nnc(SCCCC(=O)c2ccc(F)cc2)n1C	87.4% (inactive)
Cc1ccc(CCN2CC(C(=O)NCc3cccnc3)CC2=O)cc1 (stereo unspecified)	94.5% (inactive)
COc1ccccc1OCC(=O)Nc1ccc(S(=O)(=O)N2CCCCCC2)cc1	82.1% (inactive)
CCN(c1ccccc1)S(=O)(=O)c1ccc(N)cc1	98.1% (inactive)
CCOc1cccc(C(=O)Nc2nnc(-c3ccco3)s2)c1	104% (inactive)
c1ccc2c(c1)CCCN2c1nc2ccccc2n2cnnc12	83.3% (inactive)
O=C(CN1CCN(c2ccccc2F)CC1)c1ccc2cc[nH]c2c1	84.7% (inactive)
Cc1cccc(OCc2nnc(SCC(=O)NCCc3ccccc3)o2)c1	95.2% (inactive)
C=C(C)c1cccc(C(C)(C)NC(=O)N2CCN(c3ccccn3)CC2)c1	89.6% (inactive)
Cc1ccc(S(=O)(=O)NCc2ccco2)cc1C	97.2% (inactive)
COc1ccc(C(=O)NCC(c2cccnc2)N2CCN(c3ccccc3)CC2)cc1OC (stereo unspecified)	93.1% (inactive)
O=C(Cn1ncc2c1-c1ccccc1OC2)Nc1ccc(S(=O)(=O)N2CCCCC2)cc1	84.8% (inactive)
CC1CCCN(c2ncnc3c2cnn3-c2ccc(Cl)cc2)C1 (stereo unspecified)	79.3% (inactive)
CCOC(=O)N1CCC(NC(=O)C2CCCCN2S(=O)(=O)c2ccc(F)cc2)CC1 (stereo unspecified)	89.6% (inactive)
CC1NC(=O)NC1CCCCC(=O)O (stereo unspecified)	104% (inactive)
CCc1ccc(NC(=O)C2CC=CCC2C(=O)O)cc1 (stereo unspecified)	98.9% (inactive)
CCN(CCCNC(=O)Cn1cc2c(n1)CCCC2)c1cccc(C)c1	81.5% (inactive)
O=C(NC1CCCCCCC1)C1CCC(CNc2c(N3CCCC3)c(=O)c2=O)CC1 (stereo unspecified)	96% (inactive)

Structure (SMILES)	viability
CNC(=O)CN1C(=O)c2ccccc2S1(=O)=O	98.9% (inactive)
O=C(O)CCC(C(=O)O)n1c(O)c(C2=c3ccccc3=NC2=O)sc1=S (stereo unspecified)	95.3% (inactive)
CCOc1ccccc1NC(=O)C1CCN(S(=O)(=O)c2ccc(OC)c(OC)c2)CC1	98.1% (inactive)
Cc1cc(C)c(S(=O)(=O)Nc2nnc(C)s2)c(C)c1	99.3% (inactive)
Cc1ccc(C(c2sc3nc(C)nn3c2O)N2CCN(CCO)CC2)cc1 (stereo unspecified)	97.5% (inactive)
CCN(CC)C(=O)c1sc(NC(=O)c2ccoc2C)c(C(=O)OC)c1C	90.6% (inactive)
Cc1oc2c(c1C(=O)NC(Cc1c[nH]c3ccccc13)C(=O)O)CCCC2 (stereo unspecified)	97.6% (inactive)
COc1cccc(C2NC(=O)NC(O)(C(F)(F)F)C2C(=O)c2cccnc2)c1OC (stereo unspecified)	98.9% (inactive)
Cc1noc(C)c1S(=O)(=O)N(CC(=O)Nc1ccc2c(c1)OCO2)c1ccc(C(C)C)cc1	93.5% (inactive)
COc1ccc(C2CC(=O)N3CN(c4ccc(C)c(Cl)c4)CSC3=C2C#N)cc1 (stereo unspecified)	89.5% (inactive)
O=C(Cc1cccs1)N1CCN(c2ccccn2)CC1	98% (inactive)
O=C(O)CC1C(=O)NCCN1CCCc1ccccc1 (stereo unspecified)	97.9% (inactive)
CCCCN(CC)CCNC(=O)Cn1cnc2sc(C)c(S(=O)(=O)N3CCOCC3)c2c1=O	98.4% (inactive)
CC1(C)C(C#N)=C(N)OC2=C1C(=O)CCC2	97.4% (inactive)
CCc1nnc(NC(=O)c2ccc(S(=O)(=O)N3CCOCC3)cc2)s1	94.6% (inactive)
Cc1ccnc(N2C(=O)c3ccccc3C2Nc2ccccc2Cl)c1 (stereo unspecified)	92.5% (inactive)
CCCCOC(=O)Nc1ccc(S(=O)(=O)Nc2cc(C)nc(C)n2)cc1	91.6% (inactive)
O=C1Nc2cc(Cl)cnc2N2CCCC12 (stereo unspecified)	101% (inactive)
CCn1c(-c2ccccc2O)n[nH]c1=S	95.4% (inactive)
